Mtb FBA inh = Mtb fructose-bisphosphate aldolase inhibition; 2.3% of 360,000 active; inhibition, % at 1 µM; P9WQA3; AID 588726; purified M. tuberculosis FBA, fluorescence read-out; in the data active means inhibition above about 27%;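 further: 0% = vehicle and 100% = reference inhibitor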
Target sequence (P9WQA3 whole entry, looked up): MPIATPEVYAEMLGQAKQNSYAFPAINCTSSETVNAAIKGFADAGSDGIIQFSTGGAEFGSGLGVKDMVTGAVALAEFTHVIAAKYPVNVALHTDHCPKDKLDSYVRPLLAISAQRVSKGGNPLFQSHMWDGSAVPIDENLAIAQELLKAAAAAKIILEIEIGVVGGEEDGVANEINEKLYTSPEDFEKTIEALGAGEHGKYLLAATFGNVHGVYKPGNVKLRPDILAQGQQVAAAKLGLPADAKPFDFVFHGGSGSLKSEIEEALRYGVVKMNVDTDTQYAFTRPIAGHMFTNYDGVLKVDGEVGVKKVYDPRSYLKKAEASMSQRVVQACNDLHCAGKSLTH
RecA splice inh = Mtb RecA intein splicing inhibition; inhibition, % (test concentration not listed); 0.75% of 290,000 active; cell-free RecA intein splicing, fluorescence; in the data active means inhibition above about 30%;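 further: 0% = vehicle wells and 100% = reference inhibitor control wells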
CCHFV vOTU inh = blocks the CCHF virus ovarian tumor domain protease; CCHFV vOTU protease, Pep-AMC fluorescence; inhibition, % at 11.5 µM; 0.55% of 370,000 active; further: 0% = vehicle wells with enzyme and 100% = no enzyme wells
GDH-TPI inh = counter-screen for M. tuberculosis FBA inhibitors: GDH-TPI coupled enzymes. AID 588335. inhibition, % at 4.8 µM. 1.2% of 360,000 active. GDH-TPI coupled enzyme counterscreen, NADH absorbance;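 further: 0% = DMSO wells and 100% = wells lacking the enzyme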
An asterisk follows results filed as active; . = not tested or not shown; + = active, no number. Compounds with a hit are over-represented: about 4.2% of the library has one in this group of screens. Unless noted, no stated cut-off is given here; in the data, active means inhibition above about 30%; inactive means the rest.

SMILES | Mtb FBA inh | RecA splice inh | CCHFV vOTU inh | GDH-TPI inh
COc1cc(C(=O)C(=O)c2ccc(O)c(OC)c2)ccc1O | -2 | 5 | 2 | 35*
NS(=O)(=O)c1ccc(N2C(=O)C(=O)/C(=C(/O)c3ccccc3)C2c2ccc(Cl)cc2)cc1 (centres undefined) | -3 | 2 | 19 | 39*
CN(C)c1ccc(-c2cccc3nccn23)cc1 | + | . | -251 | 20
CC(=O)c1ccc(N2CCCCCC2)c(F)c1 | -6 | 1 | 9 | 34*
O=C(Nc1ccc2c(c1)OCO2)c1ccc(Br)c(S(=O)(=O)N2CCCC2)c1 | 2 | 6 | -1 | 2
O=c1[nH]nc(N/N=C/c2ccccc2OC(F)F)c(=O)[nH]1 | 3 | -11 | 1 | 42*
O=Cc1cn(-c2ccccc2)nc1-c1ccc(F)cc1 | 0 | 3 | 1 | 6
Oc1ccc(C=NN=Cc2ccco2)c(O)c1 | -3 | . | 15 | 41*
CN1/C(=C\C=Nc2cc(S(=O)(=O)N3CCOCC3)ccc2N2CCOCC2)C(C)(C)c2ccccc21 | -7 | 2 | 3 | 41*
CCOc1cc(/C=N/NC(=O)N/N=C/c2ccc(O)c(OCC)c2)ccc1O | . | -1 | -1 | .
COc1cc(/C=N/NC(=S)NC2CC3CCC2C3)ccc1O (centres undefined) | -2 | -2 | 5 | 52*
Cc1cc(=O)oc2cc(NC(=O)c3ccccc3C(=O)O)ccc12 | + | 0 | -404 | 19
O=C(N/N=C/c1ccc(-c2ccccc2[N+](=O)[O-])o1)[C@H]1C[C@@H]1c1ccccc1 | 0 | 42* | -1 | 1
CCOC(=O)c1c(NC(=S)NCCc2ccccc2)sc2c1CC(C(C)C)OC2 (centres undefined) | -2 | 1 | -12 | -2
Cc1ccc(S(=O)(=O)N2CCCCC2C(=O)N(C)c2ccccc2)cc1 (centres undefined) | 0 | 2 | 10 | 9
O=C(N=Nc1c(O)[nH]c2ccc([N+](=O)[O-])cc12)c1ccccc1Cl | 0 | 2 | -13 | 22
CSc1ccc(C2NN=C(c3ccccc3)S2)cc1 (centres undefined) | 46* | 1 | -26 | 7
O=c1c2ccccc2nc2n1CCC2 | -2 | 51* | 13 | 10
CC(=O)Nc1ccc(C=NNC(=O)c2ccc(NS(=O)(=O)c3cccs3)cc2)cc1 | 2 | . | 14 | 59*
COCc1cc(=O)n2[nH]cc(-c3ccccc3)c2n1 | 133* | 0 | -60 | 23
O=C(NCC1CCCO1)c1ccc2c(c1)N(Cc1ccccc1)C(=O)CS2=O (centres undefined) | 0 | 1 | -1 | 2
O=C(O)c1ccc(/C=N/NC(=O)c2cc3ccccc3cc2O)cc1 | -8 | . | 19 | 41*
CCOC(=O)C1=CCN(S(=O)(=O)c2ccc(C)cc2)[C@H]1c1ccccc1Cl | -2 | . | 10 | .
CC1=NN(c2ccc(C(=O)O)cc2)C(=O)CC1 | -1 | -1 | -8 | 5
C[C@H]1CN([C@@H](C)CO)C(=O)c2cc(Br)cnc2O[C@@H]1CN(C)C(=O)Nc1ccc(C(F)(F)F)cc1 | 0 | . | 7 | -6
SMILES | Mtb FBA inh | RecA splice inh | CCHFV vOTU inh | GDH-TPI inh
CCOc1ccccc1-c1cnc(NC)cn1 | + | . | -182 | 19
CSc1nc(=S)c2[nH]c(=S)[nH]c2[nH]1 | -2 | -4 | 11 | 33*
CCOC(=O)CCc1c(C)c2ccc(O)cc2oc1=O | + | -29 | -267 | 1
N#CCSc1nc(-c2ccccc2)cs1 | 0 | -2 | 0 | 3
CCN(C(=O)c1cc2c(=O)n3ccccc3nc2n1CCCOC)C1CCCCC1 | 118* | 2 | -276 | 17
O=C(Nc1ccc2c(c1)OCCO2)c1ccc(Br)c(S(=O)(=O)N2CCOCC2)c1 | -5 | . | 3 | 36*
O=C(NCCO)N1c2ccccc2Sc2ccccc21 | 2 | -3 | 5 | -2
NNC(=O)/C(=C/c1cccs1)NC(=O)c1ccccc1Cl | -3 | 1 | 17 | 43*
CCOC(=O)Nc1ccc2c(C)cc(=O)oc2c1 | 199* | -3 | -93 | 29
C=CCNc1sc(C(=O)C2CC2)c(N)c1C#N | -2 | . | 14 | 40*
CCN(CCCCN1C(=O)c2ccccc2C1=O)c1ccc2c(c1)C(=O)N(C)C2=O | 1 | -8 | -7 | 43*
O=C(N/N=C/c1ccc(Sc2ccccn2)o1)c1cc2ccccc2cc1O | -2 | -66 | . | 51*
COc1ccc(-n2c(=O)c3ccccc3c3ccccc3c2=O)cc1 | 5 | 31* | 9 | -12
CC(=O)c1cccc(NC(=O)CN2CCc3cc4c(cc3C2C)OCCCO4)c1 (centres undefined) | 2 | 2 | 7 | 5
CC1CC1C(=O)OCC(=O)Nc1cc(S(=O)(=O)N2CCCCC2)ccc1Cl (centres undefined) | -1 | . | 8 | -3
CC1CCCCC1NC(=O)NC(=O)CCl (centres undefined) | -1 | 34* | 5 | -12
COc1cccc(/C=C2\SC(=S)N(CCCC(=O)N3CCCCC3CCO)C2=O)c1 (centres undefined) | -1 | 0 | 14 | 15
COc1cc(C(=O)NC(=S)Nc2ccc(Cl)cn2)cc(OC)c1OC | 1 | 1 | 2 | 8
O=C(Nc1ccccc1)C1CCCN1/C=C/C(=O)C(F)(F)F (centres undefined) | 2 | -1 | 0 | 44*
COc1ccc(/C=C(/C#N)C(=O)Nc2cccc(C)c2C)cc1C(=O)O | 0 | 1 | -14 | 37*
N#Cc1ccccc1OCC(=O)NNC(=O)CCNC(=O)c1ccccc1 | 2 | . | 1 | 2
OCc1ccnc2oc3ccccc3c12 | 7 | -2 | -13 | -9
N#C/C(=C/c1cccs1)c1ccccn1 | -2 | 4 | -15 | 33*
CCC(/C=C1\Oc2ccc(OC)cc2N1C)=C\c1sc2ccccc2[n+]1CCCS(=O)(=O)[O-] | -3 | . | 2 | -4
O=C(N/N=C\c1ccc(Sc2ccccn2)o1)c1cccc(F)c1 | -1 | 1 | 3 | 31*
SMILES | Mtb FBA inh | RecA splice inh | CCHFV vOTU inh | GDH-TPI inh
COc1cccc(NC(=O)Cn2c(=O)n(C)c(=O)c3sc4c(c32)COC(C)(C)C4)c1 | -1 | 1 | 6 | -1
c1ccc(-c2c3ccccc3nc3[nH]c4ccccc4c23)cc1 | 31* | -4 | . | 13
Cc1ccc(S(=O)(=O)N(C)C)cc1NC(=O)COC(=O)Cc1cccs1 | 6 | -8 | -14 | 2
COc1ccc(-c2nc3cc(C)c(Br)c(C)n3c2Cc2ccccc2)cc1OC | -1 | . | 18 | .
CC(C)(C)c1csc(NC(=O)c2c(F)c(F)c(F)c(F)c2F)n1 | 2 | 31* | 13 | 0
CC(=O)Nc1cccc(-c2ccnc3c2CC(C)(C(=O)NCc2ccc(N(C)C)cc2)O3)c1 (centres undefined) | 3 | . | -3 | 12
CCC(C)NC(=O)C1CCN(C(=O)COc2ccc3c4c(c(=O)oc3c2C)CCCC4)CC1 (centres undefined) | 9 | -1 | 8 | 7
O=C(NCCO)c1cc2c([nH]c3ccccc32)c(-c2ccccc2)n1 | 24 | -1 | -21 | 18
CCCn1c(=O)c2[nH]c(-c3ccc(S(=O)(=O)O)cc3)nc2n(CCC)c1=O | + | . | -204 | 9
O=C1N/C(=N\N=C\c2ccco2)SC1Cc1ccccc1[N+](=O)[O-] (centres undefined) | -2 | 3 | 8 | 38*
O=C1CC2(CCN(C(=O)C(=O)c3c[nH]c4ccccc34)CC2)Oc2ccccc21 | 4 | 0 | -8 | 23
O=S(=O)(c1cccc(-c2cn3cccnc3n2)c1)N1CCOCC1 | + | . | -285 | 27
Cc1cc(C)c2nc(C)cc(Nc3ccc(C(=O)NCCO)cc3)c2c1 | 4 | 2 | 14 | 59*

Assay outcomes: PubChem BioAssay, several laboratories
